Results reported in ChEMBL document CHEMBL1157539, “Thousands of chemical starting points for antimalarial lead identification” (Nature, 2010).

The compounds below were run on Plasmodium falciparum (assay: GSK_TCMDC: Inhibition of Plasmodium falciparum 3D7 in whole red blood cells, using parasite LDH activity as an index of growth. Test compounds present at 2uM).
Assay type: functional

Row | SMILES | Inhibition [%]
1 | O=C(O)C(F)(F)F.O=C1CCCN1CCCNCc1cccc(-c2ccc(-c3nc4cc(C(F)(F)F)ccc4[nH]3)s2)c1 | 100
2 | COc1ccc2nccc([C@@H](O)CN3CCC(NCc4cc5c(Cl)cccc5[nH]4)CC3)c2c1.O=C(O)C(=O)O | 100
3 | CCOc1c(OC)ccc2c1CCN(CCN1CCC(CNC(=O)c3ccc(-c4ccc(C#N)cc4)cc3)CC1)C2 | 92
4 | Cc1cccn2c(=O)c3cc(C(=O)NC(C)c4ccccc4)c(=N)n(CCc4ccccc4)c3nc12 (stereo not given) | 100
5 | N#Cc1ccc(N(CCOc2ccc(Cl)c(F)c2)Cc2ccccc2C(F)(F)F)cc1C(F)(F)F | 100
6 | COc1ccc(Oc2ccc(-c3c(O)cc(C)nc3C)cc2)cc1 | 93
7 | CCC[C@@H]([C@@H](CC1CCCCC1)C(=O)N[C@H](C(=O)Nc1nccs1)[C@@H](C)OCc1ccccc1)N(O)C=O | 100
8 | COc1cc2[nH]c(-c3ccc(O)cc3)c(C)c(=O)c2c(OC)c1OC | 100
9 | COc1ccc2nccc([C@@H](O)CN3CCC(NC(=O)C(c4cc5ccccc5s4)N4CC(C)OC(C)C4)CC3)c2c1 (stereo not given in full) | 93
10 | CN(C)CCCOc1cccc(CCNCc2cccc(Oc3ccc(Cl)cc3)c2)c1.O=C(O)C(F)(F)F | 93
11 | O=C(Nc1cc(F)cc(F)c1)NC1CCN(CCCCCNC(=O)C2CC2c2ccc(Cl)c(Cl)c2)CC1 (stereo not given) | 100
12 | COc1ccc(Nc2ncc3c(-c4ccc(NC(=O)c5cccc(C(F)(F)F)c5)cc4)c[nH]c3n2)cc1OC | 89
13 | Cc1cccc(NC(=O)Nc2ccc(I)c(OCCN(C)C)c2)c1C | 96
14 | O=C(NCCCCN1CCC(c2ccc3c(c2OCCN2CCCC2=O)CCCC3)CC1)c1ccc(-c2ccc(C(F)(F)F)cc2)cc1 | 88
15 | CC(C)c1cn2c3c(cc(C(=O)N[C@@H](Cc4ccccc4)[C@H](O)CNC4CCCCC4)cc13)N(C)S(=O)(=O)CC2.O=CO | 98
16 | CC1(CCc2ccccc2)N=C(N)N(Cc2ccccc2)C(=O)C1c1ccc(Cl)c(Cl)c1.O=C(O)C(F)(F)F (stereo not given) | 97
17 | CN1CCN(CC(=O)Nc2ccc(-c3ccc(-c4nc5cc(C(F)(F)F)ccc5[nH]4)s3)cc2)CC1 | 100
18 | COc1cc2nc(NCC3CCCO3)n3nc(-c4ccccc4)nc3c2cc1OC (stereo not given) | 92
19 | CC(C)C[C@H](Nc1ccnc(NCC2CCCCC2)n1)C(=O)Nc1ccccc1.O=C(O)C(F)(F)F | 87
20 | CN1CCN(CC(=O)Nc2ccc(-c3ccc(-c4nc5cc(C(F)(F)F)ccc5[nH]4)cc3)cc2)CC1 | 100

Row | SMILES | Inhibition [%]
21 | CCCCc1ccccc1NS(=O)(=O)c1ccc(OC)c(N2CCNCC2)c1.Cl | 91
22 | O=C(Nc1cccc(Cl)c1Cl)N[C@H]1CCN(CCCCCNC(=O)C2CC2c2ccc(Cl)c(Cl)c2)C1 (stereo not given in full) | 87
23 | Cc1cccc2nc(-c3cccc(-c4cccc(NC(=O)CCc5c[nH]cn5)c4)c3)[nH]c12 | 100
24 | CCCCCCCCc1c(C)nc(C)c(C#N)c1O | 97
25 | Cc1nnc(N2C(=N)SC(=Cc3ccc(-c4ccc(OC(F)(F)F)cc4)o3)C2=O)s1 | 85
26 | COc1cccc(NC(=O)NCCNc2ccnc(Nc3ccc(F)cc3)n2)c1 | 94
27 | O=C(Nc1ccccc1F)N(CCCn1ccnc1)Cc1csc(-c2ccc(CNCc3ccccc3)cc2)n1.O=C(O)C(F)(F)F | 93
28 | CCCc1cc(Cc2cnc(N)nc2N)cc(CCC)c1OC.Cl | 92
29 | Cc1cc(O)c2c3c1C(=O)C=C1C3c3c(c(O)cc(O)c3C(=O)C1(C)C)C2=O (stereo not given) | 98
30 | CS(=O)(=O)CCN(CCS(C)(=O)=O)Cc1ccc(-c2ccc3ncnc(Nc4ccc(OCc5cccc(F)c5)c(Cl)c4)c3c2)o1.Cc1ccc(S(=O)(=O)O)cc1 | 90
31 | Cc1cnc(NCC2CCCCC2)nc1N[C@@H](CC(C)C)C(=O)Nc1ccccc1.O=C(O)C(F)(F)F | 96
32 | COc1ccc(CCNc2ccnc3cc(Cl)ccc23)cc1OC.Cl | 100
33 | COc1ccc2c(NCCc3ccccc3)cc(-c3ccccc3)nc2c1.Cl | 98
34 | Br.CCCN(CCCCCCNCCc1ccc(Cl)cc1)CCc1ccc(O)c(O)c1 | 91
35 | O=C(C=Cc1ccc(Cl)c(Cl)c1)NCCCCCN1CCC(CCNS(=O)(=O)c2ccc(F)cc2)CC1 | 88
36 | OC(CNc1ccnc(Nc2cccc(Cl)c2)n1)c1cccc(F)c1 (stereo not given) | 90
37 | CCOC(=O)NC1=NC(C)(C)N(OCc2cccc3c2ccc2ccccc23)C(NC(=O)OCC)=N1 | 98
38 | CN1CCC(NCc2cccc(-c3ccc(S(=O)(=O)NCc4ccccc4)cc3)c2)CC1.O=C(O)C(F)(F)F | 100
39 | O=C(NCC1CC1)C1CCN(C(c2ccccc2)c2cc(F)cc(F)c2)CC1 (stereo not given) | 99
40 | Cc1cc(NCCc2ccccc2)nc(N/C(=N/CC(=O)OC(C)(C)C)Nc2ccc(C(F)(F)F)cc2)n1.I | 100
